RPL19A-GFP yeast – RPL19A-GFP expression modulators in yeast, primary screen, cell-based, S. cerevisiae, multiplex flow cytometry, MLPCN | S. cerevisiae RPL19A-GFP strain, 3 h; active compounds read low | percent response vs DMSO, % at 10 µM | actives 0.3% (n = 330,000) | AID 2025, 2009;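 active = percent response vs DMSO below 50%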;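 note: median channel GFP fluorescence of the barcoded RPL19A-GFP strain; lower means less RPL19A-GFP as with rapamycin TOR inhibition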
Efflux pump inh – inhibitors of Candida efflux pumps in yeast, primary screen, S. cerevisiae, Nile Red, multiplex | actives 0.44% (n = 330,000) | S. cerevisiae Candida pump triplex | AID 485275, 2010 | inhibition, % at 10 µM;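 active = plate passing quality check with inhibition over a set limit, or well fluorescence over plate mean plus 4 SD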;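 note: Nile Red retained in pooled yeast measured as flow cytometry median fluorescence; higher means more Nile Red kept so more efflux inhibition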
CIT2-GFP yeast – modulators of CIT2-GFP expression in yeast, primary screen, S. cerevisiae, GFP fusion, multiplex flow cytometry, MLPCN library | S. cerevisiae CIT2-GFP strain, 3 h; 100 means same as DMSO wells | GFP response vs DMSO, % at 10 µM | actives 0.065% (n = 320,000);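 active = GFP response relative to DMSO above a set limit, near the screen mean plus 3 SD, cut at about 150% in these data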;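 note: ratio of well median GFP fluorescence to mean of DMSO wells on the plate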
LAP4 TOR yeast – modulators of LAP4-GFP expression in yeast, primary screen, S. cerevisiae, multiplex flow cytometry, MLPCN library; 3 h; median GFP as percent of DMSO wells; GFP response vs DMSO, % at 10 µM; actives 0.34% (n = 320,000);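 active = GFP response vs DMSO above a set limit, about the screen mean plus 3 SD, cut at about 150% in these data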
MEP2-GFP yeast – modulators of MEP2-GFP levels in yeast, primary screen, S. cerevisiae, multiplex flow cytometry, MLPCN library | GFP response vs DMSO, % at 10 µM | actives 0.51% (n = 330,000) | S. cerevisiae MEP2-GFP strain, 3 h; 100% = DMSO control level;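 active = GFP response versus DMSO above a set limit, roughly screen mean plus 3 SD, cut at about 180% in these data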;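 note: median GFP fluorescence of the barcode-gated MEP2-GFP cells per well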
AGP1 TOR yeast – modulators of AGP1-GFP expression in yeast TOR pathway, primary screen, cell-based, multiplex flow cytometry, S. cerevisiae, MLPCN library | 3 h; GFP as percent of DMSO wells | GFP response vs DMSO, % at 10 µM | actives 0.02% (n = 320,000);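 active = GFP response relative to DMSO above a set limit, near screen average plus 3 SD, cut at about 150% in these data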;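 note: median GFP channel fluorescence of the gated AGP1 strain per well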
LAP4-GFP pick2 – LAP4-GFP expression modulators in yeast, confirmation, cell-based, second cherry pick, flow cytometry; S. cerevisiae LAP4-GFP strain, 3 h; AID 2621, 2010; actives 20% (n = 590); shares compounds with LAP4 TOR yeast; GFP response vs DMSO, % at 10 µM;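 active = GFP signal as percent of the solvent control above about 150%, meaning raised reporter expression, limit read from the data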
MEP2-GFP pick2 – modulators of MEP2-GFP levels in yeast, confirmation, S. cerevisiae, flow cytometry GFP, second cherry picks; shares compounds with LAP4 TOR yeast; S. cerevisiae MEP2-GFP strain, 3 h; GFP response vs DMSO, % at 10 µM; actives 10% (n = 590); AID 2622, 2010;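 active = GFP signal above 150% of the solvent control wells, that is a rise of more than half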;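 note: median channel GFP fluorescence of all gated yeast cells per well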
RPL19A GFP CP2 – RPL19A-GFP modulators in TOR pathway yeast, confirmation, cell-based, S. cerevisiae, flow cytometry, second cherry pick | shares compounds with LAP4 TOR yeast | S. cerevisiae RPL19A-GFP strain, 3 h; active compounds read low; 100% means same as DMSO wells | GFP response vs DMSO, % at 10 µM | actives 3% (n = 590) | AID 2623, 2010;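 active = under 65% GFP response relative to DMSO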;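 note: median GFP channel fluorescence per well over the all cells gate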
CIT2-GFP pick2 – modulators of CIT2-GFP expression in yeast, confirmation, flow cytometry, second cherry pick, single plex. actives 8% (n = 590). GFP response vs DMSO, % at 10 µM. shares compounds with LAP4 TOR yeast. S. cerevisiae CIT2-GFP strain, 3 h; DMSO control wells read 100%. AID 2624, 2010;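 active = GFP response vs DMSO above about 150%, limit read from the data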;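 note: median green fluorescence per well over all gated yeast cells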
AGP1 GFP CP2 – AGP1-GFP expression modulators, hit retest, confirmation, cell-based, flow cytometry, S. cerevisiae, cherry pick set 2; shares compounds with LAP4 TOR yeast; S. cerevisiae AGP1-GFP strain, 3 h; percent response vs DMSO, % at 10 µM; 590 tested, under 10 active; AID 2643, 2010;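 active = over 150 percent of DMSO response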;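 note: median GFP channel fluorescence over all cells without mother daughter split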
Yeast autofluor – compound autofluorescence in yeast s288c, dose response, artefact control for yeast TOR pathway GFP screen, s288c strain. S. cerevisiae s288c, 520 nm autofluorescence, flow cytometry, 3 h; active compounds read high; zero means same as solvent-only cells. fluorescence change (kMESF span) at 33 µM. 610 tested, under 10 active. AID 2757, 2010. shares compounds with LAP4 TOR yeast;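 active = fluorescence span over the dose series, or activity score, above about 33, limit read from the data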
Yeast autofl DR – autofluorescence of compounds in yeast s288c, dose response, artefact control for yeast TOR pathway GFP screen, primary hits, KU SAR, s288c parental; shares compounds with LAP4 TOR yeast; S. cerevisiae s288c parental, compound autofluorescence, flow cytometry, 3 h; fluorescence change (span) at 33 µM; 110 tested, under 10 active; AID 488829, 2010;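 active = fluorescence change span, or the activity score built from it, above 25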
TORC1 bypass – wild-type yeast growth inhibition sparing TORC1 bypass cells, mechanism study for yeast TOR pathway GFP screen, BY4741 wild type, TORC1 bypass strain. shares compounds with LAP4 TOR yeast. S. cerevisiae BY4741 spot growth rating, 48-72 h; active compounds read low. growth rating (0-3) at 30 µM. 120 tested, under 10 active;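 active = growth rating at most 1 for wild type yeast while the TORC1 bypass strain still grows fully, rated 3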
Hits are given with their value. Compounds with a hit are over-represented: about 1.3% of the library has one in this group of screens.

What do the screens show for `CCNc1ccc(C(=O)OCC(=O)NCCN2C(=O)CSC2=O)cc1[N+](=O)[O-]`?
RPL19A-GFP yeast: inactive; Efflux pump inh: inactive; CIT2-GFP yeast: inactive; LAP4 TOR yeast: inactive; MEP2-GFP yeast: inactive; AGP1 TOR yeast: inactive

Results for O=S(=O)(/N=C(/Sc1ccccc1)c1ccccc1)c1ccccc1 ?
RPL19A-GFP yeast: inactive; Efflux pump inh: inactive; CIT2-GFP yeast: inactive; LAP4 TOR yeast: 189.7; MEP2-GFP yeast: inactive; AGP1 TOR yeast: inactive; Yeast autofluor: inactive

What do the screens show for `CCCCOP(=O)(c1ccc(N(C)C)cc1)C(Nc1ccccc1)c1ccccc1` (stereo not given)?
RPL19A-GFP yeast: inactive; Efflux pump inh: inactive; CIT2-GFP yeast: inactive; LAP4 TOR yeast: inactive; MEP2-GFP yeast: inactive; AGP1 TOR yeast: inactive

How did COc1ccc(-c2ncncc2-c2csc(C)n2)c(O)c1OC do in these assays?
RPL19A-GFP yeast: inactive; Efflux pump inh: inactive; CIT2-GFP yeast: inactive; LAP4 TOR yeast: inactive; MEP2-GFP yeast: inactive; AGP1 TOR yeast: inactive

Results for O=C1C=C(N2CCCCCC2)C(=O)N1c1ccc(Cl)cc1 ?
RPL19A-GFP yeast: inactive; Efflux pump inh: inactive; CIT2-GFP yeast: inactive; LAP4 TOR yeast: inactive; MEP2-GFP yeast: inactive; AGP1 TOR yeast: inactive

How did O=C1/C(=C/c2ccco2)CCc2ccccc21 do in these assays?
RPL19A-GFP yeast: inactive; Efflux pump inh: inactive; CIT2-GFP yeast: inactive; LAP4 TOR yeast: inactive; MEP2-GFP yeast: inactive; AGP1 TOR yeast: inactive

How did CCOc1ccc(N(CC(=O)NCCc2ccc(Cl)cc2)S(=O)(=O)c2c(C)[nH]c(=O)[nH]c2=O)cc1 do in these assays?
RPL19A-GFP yeast: inactive; Efflux pump inh: inactive; CIT2-GFP yeast: inactive; LAP4 TOR yeast: inactive; MEP2-GFP yeast: inactive; AGP1 TOR yeast: inactive

How did COc1cccc(N=Nc2ccc(O)c3ncccc23)c1 do in these assays?
RPL19A-GFP yeast: inactive; Efflux pump inh: inactive; CIT2-GFP yeast: inactive; LAP4 TOR yeast: 180; MEP2-GFP yeast: inactive; AGP1 TOR yeast: inactive; Yeast autofluor: inactive

How did COc1cccc(NC(=O)CC(=O)c2ccccc2)c1 do in these assays?
RPL19A-GFP yeast: inactive; Efflux pump inh: inactive; CIT2-GFP yeast: inactive; LAP4 TOR yeast: inactive; MEP2-GFP yeast: inactive; AGP1 TOR yeast: inactive; LAP4-GFP pick2: inactive; MEP2-GFP pick2: inactive; RPL19A GFP CP2: inactive; CIT2-GFP pick2: inactive; AGP1 GFP CP2: inactive

What do the screens show for `CNc1nc(N)cc(Nc2cccc(Cl)c2)n1`?
TORC1 bypass: inactive

How did O=S(=O)(CCN(CCS(=O)(=O)C(F)(F)F)CC1CCCO1)C(F)(F)F (stereo not given) do in these assays?
RPL19A-GFP yeast: inactive; Efflux pump inh: inactive; CIT2-GFP yeast: inactive; LAP4 TOR yeast: 243; MEP2-GFP yeast: inactive; AGP1 TOR yeast: inactive; Yeast autofluor: inactive; Yeast autofl DR: inactive; TORC1 bypass: inactive

Results for CCOC(=O)C1=NNC2C(=O)N(Cc3ccccc3)C(=O)C12 (stereo not given) ?
RPL19A-GFP yeast: inactive; Efflux pump inh: inactive; CIT2-GFP yeast: inactive; LAP4 TOR yeast: inactive; MEP2-GFP yeast: inactive; AGP1 TOR yeast: inactive

Results for Cc1ccccc1NC(=O)CC(=O)c1ccccc1 ?
RPL19A-GFP yeast: inactive; Efflux pump inh: inactive; CIT2-GFP yeast: inactive; LAP4 TOR yeast: inactive; MEP2-GFP yeast: inactive; AGP1 TOR yeast: inactive; LAP4-GFP pick2: inactive; MEP2-GFP pick2: inactive; RPL19A GFP CP2: inactive; CIT2-GFP pick2: inactive; AGP1 GFP CP2: inactive

Results for COCCNC(=O)CSc1ccccc1C(=O)NC1CCSc2ccccc21 (stereo not given) ?
RPL19A-GFP yeast: inactive; Efflux pump inh: inactive; CIT2-GFP yeast: inactive; LAP4 TOR yeast: inactive; MEP2-GFP yeast: inactive; AGP1 TOR yeast: inactive

How did Cc1ccc(C(=O)N/C(=C/c2ccco2)C(=O)N2CCCCC2)cc1 do in these assays?
RPL19A-GFP yeast: inactive; Efflux pump inh: inactive; CIT2-GFP yeast: inactive; LAP4 TOR yeast: inactive; MEP2-GFP yeast: inactive; AGP1 TOR yeast: inactive
